Results filed as inconclusive are left out. Calls of active or inactive are those of the source. Calls follow the shape of the dose curve; as a rule, active = well fitted inhibition curve with a large enough effect; inconclusive = small, poorly fitted or top-dose-only effect; inactive = flat fitted curve, though single readings scatter. Where a SMILES comes first, the peptide text is derived from it.
Key:
CRL-7250 = normal cell line; assay: Cytotoxic Profiling of Annotated Libraries Using Quantitative High-Throughput Screening (AID 1296008); details: Five cell lines viability, CellTiter-Glo ATP luminescence, 48-72 h; max response: stronger effect = lower value
Summary of the method: (§1)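 Compounds were pin-transferred onto cells and incubated 48 or 72 hr at 37 degree Celsius, 95% humidity. CellTiter-Glo was added, plates sat 10 min at room temperature, then ATP-coupled luminescence was imaged as the viability read-out.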

HEK293 = assay: as above; details: Five cell lines viability, CellTiter-Glo ATP luminescence, 48-72 h; max response: stronger effect = lower value
Summary of the method: as §1

HaCat = assay: as above; details: Five cell lines viability, CellTiter-Glo ATP luminescence, 48-72 h; max response: stronger effect = lower value
Summary of the method: as §1

NIH3T3 = assay: as above; details: Five cell lines viability, CellTiter-Glo ATP luminescence, 48-72 h; max response: stronger effect = lower value
Summary of the method: as §1

MCC-13 = assay: qHTS assay to identify novel small-molecules to repurpose for Merkel cell carcinoma treatment (AID 1296009); details: MCC and control cell lines, CellTiter-Glo viability, 72 h; series mostly up to 46 µM
Summary of the method: (§2)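 Luminescence from CellTiter-Glo, read 10 min after addition at room temperature, reported viability following a 72 hr, 37 degree celsius treatment with NPC or MIPE compounds in titration; values normalized to plate controls.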

MKL-1 = assay: as above; details: MCC and control cell lines, CellTiter-Glo viability, 72 h; series mostly up to 46 µM
Summary of the method: as §2

MKL-2 = assay: as above; details: MCC and control cell lines, CellTiter-Glo viability, 72 h; series mostly up to 46 µM
Summary of the method: as §2

MCC-26 = assay: as above; details: MCC and control cell lines, CellTiter-Glo viability, 72 h; series mostly up to 46 µM
Summary of the method: as §2
% is scaled to controls: 0 for no effect and ±100 for the full control effect.
Also: nearly all actives have a fitted effect of over 60% in size.

COC(=O)c1ccc(NC(C)=O)cc1OC
inactive: max response (CRL-7250) -0.178% | max response (HEK293) -0.683% | max response (HaCat) -9.21% | max response (NIH3T3) -16.1% | Potency (MCC-13) | Potency (MKL-1) | Potency (MKL-2)

CCCOc1ccc2c(c1)CC[C@@H]1[C@@H]2CC[C@]2(C)C(OC)CC[C@@H]12 (stereo not given in full)
inactive: max response (CRL-7250) -5.35% | max response (HEK293) -6.37% | max response (HaCat) 2.29% | max response (NIH3T3) 0.167% | Potency (MCC-13) | Potency (MCC-26) | Potency (MKL-1) | Potency (MKL-2)

Cc1ccc2c(Cl)cc(Cl)c(O)c2n1
inactive: max response (CRL-7250) -1.98% | max response (HEK293) -23.5% | max response (HaCat) -10% | max response (NIH3T3) 2.93% | Potency (MCC-13) | Potency (MCC-26) | Potency (MKL-1) | Potency (MKL-2)

CC1(C)O[C@@H]2C[C@H]3[C@@H]4C[C@H](F)C5=CC(=O)C=C[C@]5(C)[C@@]4(F)[C@@H](O)C[C@]3(C)[C@]2(C(=O)CO)O1
inactive: max response (CRL-7250) -4.6% | max response (HEK293) 1.46% | max response (HaCat) 1.62% | max response (NIH3T3) -12.6% | Potency (MCC-13) | Potency (MCC-26) | Potency (MKL-1) | Potency (MKL-2)

[O-][n+]1cccc(/C(Cl)=N/OC[C@@H](O)CN2CCCCC2)c1
inactive: max response (CRL-7250) 4.98% | max response (HEK293) -1.36% | max response (HaCat) 2.38% | max response (NIH3T3) 0.672% | Potency (MCC-13) | Potency (MCC-26) | Potency (MKL-1) | Potency (MKL-2)

CCOC(=O)Oc1ccc(CCNC(=O)[C@H](CCSC)NC(C)=O)cc1OC(=O)OCC
inactive: outcome (CRL-7250) | max response (HEK293) -13% | max response (HaCat) -20.7% | outcome (NIH3T3) | Potency (MCC-13) | Potency (MCC-26) | Potency (MKL-1) | Potency (MKL-2)

CC(C)C(=O)Nc1cccc(C2CN3CCSC3=N2)c1 (stereo not given)
inactive: max response (CRL-7250) -9.12% | max response (HEK293) -1.66% | max response (HaCat) -7.7% | max response (NIH3T3) -0.0334% | Potency (MCC-13) | Potency (MCC-26) | Potency (MKL-1) | Potency (MKL-2)

Cn1c(=O)c2c(ncn2CC(=O)O)n(C)c1=O
inactive: max response (CRL-7250) -0.788% | max response (HEK293) -8.26% | max response (HaCat) -42.3% | outcome (NIH3T3) | Potency (MCC-13) | Potency (MCC-26) | Potency (MKL-1) | Potency (MKL-2)

O=[N+]([O-])c1cncn1CCN1CCOCC1
inactive: outcome (CRL-7250) | max response (HEK293) 3.5% | max response (HaCat) -14.4% | max response (NIH3T3) 2.27% | Potency (MCC-13) | Potency (MCC-26) | Potency (MKL-1) | Potency (MKL-2)

CCCCOC(=O)CCCCCCCCC(=O)OCCCC
inactive: max response (CRL-7250) 0.0544% | max response (HEK293) 1.21% | max response (HaCat) -1.87% | outcome (NIH3T3) | Potency (MCC-13) | Potency (MCC-26) | Potency (MKL-1) | Potency (MKL-2)

Cc1cc(=O)oc2cc(O[C@@H]3SC[C@@H](O)[C@H](O)[C@H]3O)ccc12
inactive: max response (CRL-7250) -1.48% | max response (HEK293) -8.77% | max response (HaCat) 4.75% | outcome (NIH3T3) | Potency (MCC-13) | Potency (MCC-26) | Potency (MKL-1) | Potency (MKL-2)

CC(=O)N[C@@H](CO)C(=O)N[C@@H](CC(=O)O)C(=O)N[C@@H](CCCCN)C(=O)N1CCC[C@H]1C(=O)O (Ac-SDKP-OH)
inactive: max response (CRL-7250) 3.47% | max response (HEK293) 0.0413% | max response (HaCat) -26.1% | max response (NIH3T3) -0.894% | Potency (MCC-13) | Potency (MCC-26) | Potency (MKL-1) | Potency (MKL-2)

O=C(O)CCC(=O)OC[C@@H](NC(=O)C(Cl)Cl)[C@H](O)c1ccc([N+](=O)[O-])cc1
inactive: max response (CRL-7250) -4.73% | max response (HEK293) -21.8% | max response (HaCat) 0.154% | max response (NIH3T3) -0.147% | Potency (MCC-13) | Potency (MCC-26) | Potency (MKL-1) | Potency (MKL-2)

CC(C)CCCC(C)NCCC(C)C (stereo not given)
inactive: max response (CRL-7250) -5.37% | max response (HEK293) -7.84% | max response (HaCat) 3.37% | outcome (NIH3T3) | Potency (MCC-13) | Potency (MCC-26) | Potency (MKL-1) | Potency (MKL-2)

Fc1ccc(C(c2ccc(F)cc2)N2CCNCC2)cc1
inactive: outcome (CRL-7250) | max response (HEK293) -6.69% | max response (HaCat) -17.9% | max response (NIH3T3) -2.81% | Potency (MCC-13) | Potency (MCC-26) | Potency (MKL-1) | Potency (MKL-2)

O=C(O)CCCC[C@@H]1SC[C@@H]2NC(=O)N[C@@H]21
inactive: outcome (CRL-7250) | max response (HEK293) -6.79% | max response (HaCat) 4.46% | max response (NIH3T3) 1.46% | Potency (MCC-13) | Potency (MCC-26) | Potency (MKL-1) | Potency (MKL-2)

CCCCN(CCCC)C(C(N)=O)c1ccc(OC)cc1 (stereo not given)
inactive: outcome (CRL-7250) | max response (HEK293) -5.09% | max response (HaCat) 2.19% | outcome (NIH3T3) | Potency (MCC-13) | Potency (MKL-1) | Potency (MKL-2)

CC(=O)N(CC(=O)N(C)C)c1ccccc1
inactive: max response (CRL-7250) -29.6% | max response (HEK293) -63.5% | max response (HaCat) -4.61% | max response (NIH3T3) 1.94% | Potency (MCC-13) | Potency (MCC-26) | Potency (MKL-1) | Potency (MKL-2)

O=C(CS(=O)Cc1ccco1)NC/C=C\COc1cc(CN2CCCCC2)ccn1 (stereo not given)
inactive: max response (CRL-7250) -3.38% | max response (HEK293) 0.0112% | max response (HaCat) -5.87% | max response (NIH3T3) -2.51% | Potency (MCC-13) | Potency (MCC-26) | Potency (MKL-1) | Potency (MKL-2)

— PubChem BioAssay (NCATS)
